HT1080 IDH1KD tx: toxicity to HT-1080 IDH1 knockdown cells (counter line); HT-1080 IDH1 knockdown viability, ATP luminescence, 48 h; Potency, µM (highest dose often 46.1 µM), for the others: at the highest dose activity, negative = toxicity, actives largely listed as cytotoxic; 360,000 tested, 2% active; AID 686971;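 note: potency is the fitted concentration of half-maximal effect; 0% = DMSO wells and -100% = cell-free medium wells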
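Viability of IDH1-knockdown HT-1080 fibrosarcoma cells was assessed by CellTiter-Glo after 48 h at 37 °C with titrated compound; concentration-effect curves were classified by fit quality and response size.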
DT40 TDP1 no CPT: qHTS for Inhibitors of human tyrosyl-DNA phosphodiesterase 1 (TDP1): qHTS in cells in absence of CPT. DT40 Tdp1-/- hTDP1 cells, no CPT, ATP luminescence, 48 h. Potency, µM (top dose mostly 46.2 µM), for the others: top-dose activity change, negative = growth inhibition, most hits filed as inhibitors. 420,000 tested, 15% active. AID 686978, 2013; note: potency is the fitted concentration of half-maximal effect; nearly all actives have a fitted effect of over 55% in size
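Compound effects on proliferation are scored in DT40 Tdp1-/-;hTDP1 cells in the absence of CPT. ATP levels (CellTiter-Glo luminescence) are recorded after a ≥48 hr, 37 °C incubation.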
uPA surface inh: inhibitors of cell surface uPA generation. cell surface uPA generation assay, qHTS. Potency, µM (titrated, usually from 38.3 µM), for inactives: at the highest dose activity change, negative = inhibition, actives largely listed as inhibitors. 330,000 tested, 0.31% active. AID 540303; active = well fitted inhibition curve with a large enough effect; inconclusive = small, poorly fitted or top-dose-only effect; inactive = no such curve, though single readings can be large or run the other way; tested in mouse RAW 264.7 cells; note: potency is the fitted concentration of half-maximal effect; nearly all actives have a fitted effect of over 55% in size
HT1080-NT tox: kills 2HG-producing HT-1080-NT fibrosarcoma cells | 360,000 tested, 1.6% active | Potency, µM (series often up to 46.1 µM), inactives show at the highest dose activity, negative = less viability, usual class: cytotoxic | HT-1080-NT fibrosarcoma viability, CellTiter-Glo ATP luminescence, 48 h;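 note: NT is the 2HG producing partner of a matched IDH1 knockdown line; potency is the fitted concentration of half-maximal effect; 0% = DMSO-treated cells and -100% = media-only wells without cells; nearly all actives have a fitted effect of over 55% in size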
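Viability of the 2HG-overproducing fibrosarcoma line after 48 hours of compound exposure at 37 degrees C was determined by luminescence with CellTiter-Glo, and concentration-effect curves were then fitted and categorized.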
TDP1 cell CPT: DT40-hTDP1 cell growth loss with CPT | 420,000 tested, 12% active | Potency, µM (titrated, usually from 46.2 µM), without a hit: at the top dose activity change, negative = growth inhibition, usual class: inhibitors | chicken DT40 Tdp1-/-;hTDP1 cells + 20 nM CPT, ATP luminescence, 48 h; note: potency is the fitted concentration of half-maximal effect; nearly all actives have a fitted effect of over 55% in size
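Chicken DT40 Tdp1-/- cells complemented with human TDP1, 400 cells/well, exposed to compounds plus 20 nM camptothecin for at least 48 h at 37 C; viability read as ATP content by CellTiter-Glo luminescence.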
IL-1B inflam inh: blocks inflammasome-driven IL-1 beta release. activity change, % at 57.5 µM. 360,000 tested, 4.7% active. THP-1 LPS/ATP IL-1B secretion, AlphaLISA, 16 h; active compounds read low; in the data active = activity change below about -50%; inconclusive = mostly about -30% to -49%
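THP-1 cells pretreated 1 hr with compounds (up to 57.5 uM final), then stimulated with LPS (250 ng/mL final) plus ATP (1.25 mM final); secreted IL-1B measured by AlphaLISA after 16 hr, decreased signal indicating inhibition.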
The depositor's hits bear a star; u = inconclusive; x = not tested or not shown; [ ] = another dose, or the depositor's remark. A selection: hits, their analogues and other compounds. The true share with any hit is near 19%. Unless noted, calls come from the whole dose curve; as a rule, active = well fitted curve in the direction sought with a large enough effect; inconclusive = small, poorly fitted or top-dose-only effect, or another doubt; inactive = no such curve, though single readings can be large; an effect the other way counts as inactive or inconclusive. Unless noted, % is set by controls: 0 for no effect and ±100 for the full control effect.

SMILES	HT1080 IDH1KD tx	DT40 TDP1 no CPT	uPA surface inh	HT1080-NT tox	TDP1 cell CPT	IL-1B inflam inh
O=S1(=O)CCO[C@H]2Cc3ccccc3[C@H]2N1Cc1cccc(Cl)c1	-5.3%	17.8µM*	-3.8%	9.4%	u	-2.4
O=C(NCC1(c2ccccc2)CCCC1)C(=O)NCC1(c2ccccc2)CCCC1	6.5%	-29.9%	3.7%	11.8%	-1.2%	0.0
Cc1cccc(N2C(=O)CC(Sc3nnc(C)s3)C2=O)c1 (stereo not given)	9.8%	6.51µM*	-2.2%	10.7%	5.17µM*	-1.1
CCOC(=O)c1[nH]c(C)c(C(=O)NC(CC)Cc2ccccc2)c1C (stereo not given)	x	16.4µM*	x	x	u	x
O=C(NCc1cccnc1)c1ccc(NC(=O)c2ccc([N+](=O)[O-])cc2)cc1	14.6µM*	9.2µM*	-19.9%	u	13µM*	7.2
COc1ccc(CN(C(=O)c2nsc(Cl)c2Cl)C(C(=O)NC2CCCC2)c2ccc(C)cc2)cc1 (stereo not given)	u	14.6µM*	-14.0%	-27.2%	11.6µM*	-21.5
Cc1sc2ccccc2[n+]1CC(=O)c1ccc(F)cc1	x	-3.2%	x	x	-0.2%	x
COc1ccc2c(c1)CCCN2C(N)=Nc1ccc(Cl)cc1	u	23.1µM*	1.0%	-23.0%	u	-62.9*
CCC(C)C(NC(=O)C(Cc1ccc(O)cc1)NC(=O)OCc1ccccc1)C(=O)OC (stereo not given)	1.0%	u	x	6.3%	u	24.4
CC(O)CN(C)CC/C=C1/c2ccccc2CSc2ccccc21 (stereo not given)	0.7%	u	1.0%	-8.2%	u	-18.6
O=C1N/C(=N\N=C\c2cccs2)SC1Cc1cccc(Cl)c1 (stereo not given)	u	10.3µM*	-10.9%	u	11.6µM*	15.3
IC(I)I	x	u	x	x	9.7%	x
NC(N)=Nc1nc2cc([N+](=O)[O-])ccc2o1	-5.0%	10.3µM*	3.2%	9.4%	10.3µM*	u
COC(=O)c1[nH]c2c(c1C)C(=O)CC(c1ccc(OC)cc1)C2 (stereo not given)	-8.5%	u	-2.2%	-0.6%	-10.5%	31.8
O=C(CCc1nnc(-c2ccc3c(c2)OCO3)o1)NCCc1ccccc1F	u	u	2.9%	-29.9%	16.4µM*	4.5
CCSC1=NC(C)(C)C=C(C)N1	2.3%	-3.4%	0.7%	-5.0%	-2.8%	15.7
CCN1C[C@@H]2[C@@H]3C(=O)N(C)C(=O)[C@@H]3[C@](Cc3ccccc3)(C1=O)N2C(=O)c1ccc(Cl)cc1	2.3%	0.1%	-14.6%	2.9%	16.1%	22.7
O=C(/C=C/c1ccc(F)cc1)NCCCN1CCN(CCCNC(=O)/C=C/c2ccc(F)cc2)CC1	-5.3%	25.9µM*	-0.5%	-5.5%	u	-26.3
OC1C2COC(O2)[C@H](O)C1O (stereo not given in full)	x	-5.8%	x	x	6.0%	x
Cc1oc2c(CN3CCCC3)c(O)ccc2c(=O)c1-c1ccccc1	-19.0%	-7.8%	x	0.6%	-21.3%	11.9
CC(C)(C)c1ccc(C(=O)NC2CCN(Cc3ccccc3)CC2)cc1	-23.0%	18.4µM*	-19.4%	-19.5%	u	-27.0
CN(C)CCN1CCN(C2CN(Cc3cn(Cc4ccc(Cl)cc4)nn3)S(=O)(=O)C2)CC1 (stereo not given)	20.4%	-1.9%	x	12.3%	-5.3%	0.0
Nc1c(C(=O)Nc2ccc3c(c2)OCCO3)nnn1Cc1cccc(Cl)c1	u	16.4µM*	-5.4%	u	u	-21.2
CC(=O)c1cn(CC(=O)Nc2ccc(C)cc2C)c2ccccc12	-15.7%	5.8µM*	-4.8%	-3.8%	5.17µM*	5.8
O=C(N/N=C/c1ccccn1)c1cccc(S(=O)(=O)Nc2ccccc2Cl)c1	u	16.4µM*	x	-18.5%	16.4µM*	91.5
SMILES	HT1080 IDH1KD tx	DT40 TDP1 no CPT	uPA surface inh	HT1080-NT tox	TDP1 cell CPT	IL-1B inflam inh
COc1ccc(-c2csc(NC(=O)c3ccc(C(C)(C)C)cc3)c2C(=O)O)cc1	u	3.26µM*	-5.5%	u	3.66µM*	-25.9
COc1ccccc1C(=O)NCC(=O)OCCCOC(=O)CNC(=O)c1ccccc1OC	15.1%	-7.0%	7.0%	3.0%	7.5%	13.1
CCCN1CCN(CCNC(=O)Nc2cc(C)ccc2OC)CC1	x	-5.6%	x	x	6.0%	x
COC(=O)[C@]12CCCCC=C1N(Cc1ccccc1)C(=O)[C@H](CC(=O)NCc1ccccc1)C2	u	u	x	-3.6%	u	-26.4
O=C(c1ccco1)N1CCN(C(=O)c2ccco2)CC1	2.1%	1.4%	x	23.2%	9.6%	-6.4
c1ccc(CC2CCN(C(c3cccs3)c3nnnn3C3CCCC3)CC2)cc1 (stereo not given)	2.8%	u	-0.9%	0.0%	u	0.0
COc1ccccc1-c1ccc(SCc2cccc(F)c2)nn1	-21.1%	u	7.7%	-23.4%	u	13.7
Cc1ccc(OCc2nnc(SC(C)C(=O)O)n2-c2ccccc2)cc1 (stereo not given)	5.4%	-11.5%	2.7%	4.8%	-22.0%	-0.1
Cc1ccc(OCC(=O)Nc2oc(-c3ccccc3)c(-c3ccccc3)c2C#N)cc1	u	16.4µM*	2.0%	u	20.6µM*	0.0
Cc1cc(C)cc(C(=O)N(C)[C@H](Cc2ccc(-c3ccccc3)cc2)C(=O)N[C@@H](Cc2c[nH]c3ccccc23)C(=O)O)c1	x	-24.7%	x	x	0.4%	x
O=C(NCCOCCn1c(=O)oc2ccccc21)Nc1cccc(Cl)c1	x	8.2µM*	x	x	7.31µM*	x
CC(=O)Nc1ccc(-c2nnc(SCC(=O)c3ccc4c(c3)Cc3ccccc3-4)n2C)cc1	u	11.6µM*	x	-25.0%	13µM*	1.6
O=C(Nc1nc2c(s1)CCc1ccccc1-2)c1cccs1	u	u	1.4%	u	u	u
O=C(COC(=O)COc1ccc(Cl)cc1)NC1CCCC1	-2.0%	-1.3%	-4.0%	-4.1%	-3.8%	-7.2
